# KDM5B inhibitor = Primary screen for KDM5B Histone Demethylases FDH-coupled qHTS | 220,000 compounds, 2.6% hits | Lysine-specific demethylase 5B (Homo sapiens), Q9UGL1 | Potency, µM (top dose mostly 57.7 µM), hits mostly inhibitors | KDM5B demethylase, FDH-coupled NADH fluorescence (FDH is formaldehyde dehydrogenase) | AID 1347165, 2019; active = well fitted inhibition curve with a large enough effect; also: 0% is about no effect; nearly all actives have a fitted effect of over 70% in size
# Target sequence (Q9UGL1 whole entry, looked up): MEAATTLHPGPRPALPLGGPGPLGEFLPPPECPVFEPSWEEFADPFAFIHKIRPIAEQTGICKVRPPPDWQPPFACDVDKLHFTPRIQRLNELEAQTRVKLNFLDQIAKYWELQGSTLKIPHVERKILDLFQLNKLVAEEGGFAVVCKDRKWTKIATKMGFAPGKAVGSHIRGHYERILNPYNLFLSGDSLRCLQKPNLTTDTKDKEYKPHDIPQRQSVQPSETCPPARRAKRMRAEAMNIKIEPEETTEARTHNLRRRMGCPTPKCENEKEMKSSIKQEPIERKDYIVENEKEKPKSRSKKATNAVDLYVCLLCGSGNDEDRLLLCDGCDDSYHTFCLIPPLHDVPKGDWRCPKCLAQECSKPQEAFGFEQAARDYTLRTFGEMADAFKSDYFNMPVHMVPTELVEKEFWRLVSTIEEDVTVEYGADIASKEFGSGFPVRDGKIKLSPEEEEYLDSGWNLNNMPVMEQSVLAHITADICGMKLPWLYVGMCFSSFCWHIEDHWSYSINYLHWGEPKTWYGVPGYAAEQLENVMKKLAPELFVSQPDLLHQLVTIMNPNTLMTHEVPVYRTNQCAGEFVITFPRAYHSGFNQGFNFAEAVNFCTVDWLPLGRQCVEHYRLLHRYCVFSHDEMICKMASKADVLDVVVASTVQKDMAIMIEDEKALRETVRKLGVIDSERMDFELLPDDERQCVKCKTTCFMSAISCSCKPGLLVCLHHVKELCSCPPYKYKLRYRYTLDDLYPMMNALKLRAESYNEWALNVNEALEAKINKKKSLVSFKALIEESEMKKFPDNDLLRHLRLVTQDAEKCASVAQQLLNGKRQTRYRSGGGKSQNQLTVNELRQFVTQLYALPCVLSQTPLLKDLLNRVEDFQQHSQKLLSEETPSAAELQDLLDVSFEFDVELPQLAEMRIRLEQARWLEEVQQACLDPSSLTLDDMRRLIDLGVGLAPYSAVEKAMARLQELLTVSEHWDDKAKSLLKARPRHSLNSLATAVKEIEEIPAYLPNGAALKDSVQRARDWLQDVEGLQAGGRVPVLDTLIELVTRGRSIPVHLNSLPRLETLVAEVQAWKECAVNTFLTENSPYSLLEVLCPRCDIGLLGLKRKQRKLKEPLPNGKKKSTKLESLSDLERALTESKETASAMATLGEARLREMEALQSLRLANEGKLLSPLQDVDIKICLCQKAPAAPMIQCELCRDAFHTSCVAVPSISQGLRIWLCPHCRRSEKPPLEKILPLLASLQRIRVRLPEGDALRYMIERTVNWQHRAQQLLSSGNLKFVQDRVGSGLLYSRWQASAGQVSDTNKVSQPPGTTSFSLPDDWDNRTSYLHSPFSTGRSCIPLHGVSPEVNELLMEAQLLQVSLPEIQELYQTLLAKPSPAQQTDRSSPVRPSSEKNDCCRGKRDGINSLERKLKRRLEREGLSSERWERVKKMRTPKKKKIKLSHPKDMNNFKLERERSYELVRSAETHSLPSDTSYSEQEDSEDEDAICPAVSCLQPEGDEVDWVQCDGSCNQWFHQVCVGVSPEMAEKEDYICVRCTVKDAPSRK
#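 Measured: NADH fluorescence change, 30 min, RT. System: KDM5BΔAP 200 nM final, H3K4me3 peptide, α-KG, Fe(II), ascorbate, NAD⁺ plus FDH, pH 7.5 HEPES. Compounds: titrated, 10 min pre-incubation with enzyme.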
# Starred values were filed as active, the others as inactive; i = inactive; ! = not confirmed by another sample. Many of the other results were omitted from the sample, so hits are more common in it than they were. Potency is read from the fitted curve at half-maximal effect.
SMILES,KDM5B inhibitor
COCCN1C(=O)c2ccccc2C(C(=O)NCc2cccc(F)c2)C12CCCC2 (stereo not drawn),i
Cc1cc(C(=O)CSc2ccccc2Cl)c(C)[nH]1,i
Cc1ccc(-c2cc(C(=O)NC3CCC(C)CC3)c3ccccc3n2)cc1C (stereo not drawn),i
CCOC(=O)c1c(NC(=O)CN2CCC(C)CC2)sc2c1CC(C)(C)OC2,i
COC(=O)c1sc2ccccc2c1S(=O)(=O)N1CCN(c2cc(C)ccc2C)CC1,i
Cn1nc(C(=O)NCCc2ccccc2)c2ccccc2c1=O,i
O=C1NCC2(CCCN(C(=O)c3cnc4c(O)cccn4c3=O)C2)O1 (stereo not drawn),31.6µM*
Cc1ccc(CN2CCCC(C(=O)N3CCN(c4ccccn4)CC3)CCNC(=O)CC2)s1 (stereo not drawn),28.2µM*
CCC(C(=O)NC1CC1)c1ccccc1 (stereo not drawn),i
CC(C)CC(=O)N[C@H](C)c1onc(-c2ccc(F)cc2)c1C(=O)O,i
Cc1cn2nc(C(=O)NCc3cccnc3)cc2c(N2CCCC2)n1,i
Cc1ccc(S(=O)(=O)NCC(c2cccnc2)S(=O)(=O)c2cccs2)cc1 (stereo not drawn),i
O=C(NC1(c2ccccc2)CCC1)c1cnc(-c2ccccc2)nc1,i
CC(C)(C)c1nc(C(=O)NCc2ccc(F)cc2)n2ccccc12,89.1µM*
Cc1ccc(C(=O)N[C@H]2CO[C@H]3[C@@H]2OC[C@@H]3Nc2nccc(-c3cccc(F)c3)n2)cc1,i
O=C(NCc1nnc2cc(-c3nc(C4CC4)no3)ccn12)c1c(F)cccc1F,25.1µM*
O=C(NCc1cccc(Br)c1)c1ncoc1-c1cccs1,i
CCc1nnc(CN(CC)C(=O)c2ccc3nc(-c4ccccc4)cn3c2)o1,28.2µM*
COc1ccc(NC(=O)C2(C)CCCc3cnc(N(C)C)nc32)cn1 (stereo not drawn),35.5µM*
Cc1cc(C(=O)COc2cccc(C#N)c2)c(C)n1CCC(C)C,i
O=C(CSc1ccc(Cl)cc1)Nc1ccccc1-c1nc(-c2ccccn2)no1,i
C[C@H](C(=O)N1Cc2ccccc2CC2(CCCN2C)C1)c1ccccc1 (stereo partly drawn),i
Cc1ccc(S(=O)(=O)CC(=O)c2cccc(Br)c2)cc1,i
O=C1Nc2ccc(-c3ccc4c(c3)OCO4)cc2C(=O)N2CCN(C(=O)COc3ccccc3)C[C@H]12,28.2µM*
Cc1ccc2nc(C(=O)N[C@H](c3cnn(C)c3)C3CC(O)C3)cn2c1 (stereo partly drawn),31.6µM*
SMILES,KDM5B inhibitor
c1coc(-c2nc3ncccc3[nH]2)c1,31.6µM*!
O=C(NCCCN1CCCC1)c1ccc(-c2ccccc2)cc1,i
COc1ccc(-c2cc(C(=O)NCc3cc(C)on3)c3c(c2)N(C)CCO3)cn1,35.5µM*
Cc1cc(F)ccc1NC(=O)c1cnc2c(c1)N(C(=O)CCc1ccccc1)CCC2,i
CCc1noc2nc(C)nc(N3CCCC(C(=O)NCCc4ccc(Cl)cc4)C3)c12 (stereo not drawn),i
CN(C)CCNC(=O)CN1N=C(c2ccccc2)CCC1=O,i
COc1ccccc1-c1noc(CCC(=O)N2CC[C@@](C)(O)[C@@H](O)C2)n1,i
Fc1ccccc1-c1nnc(SCc2c(F)c(F)c(F)c(F)c2F)n1C1CC1,i
COc1cc(C#N)ccc1OC(C(=O)NC1CC1)c1ccccc1 (stereo not drawn),i
CC(=O)NC1CCCc2c1[nH]c1ccc(Cl)cc21 (stereo not drawn),i
COC(=O)[C@H](C)NC(=O)c1ccc(F)cc1-n1cnnn1,i
Cc1ccc(S(=O)(=O)Nc2cccn3nc(C4CCC4)nc23)cc1,i
COc1ccccc1-c1nc2cnccn2c1NCCC(=O)Nc1ccc2c(c1)OCO2,28.2µM*
COc1cccc(CN2CCNc3cnc(OCc4cccnc4)cc3C2)c1,35.5µM*
O=C(N[C@@H]1COCC[C@@H]1OCC1CC1)c1conc1-c1ccccc1,i
O=C1NC2(CCCN(Cc3ccc(F)cc3)C2)Oc2ccccc21 (stereo not drawn),i
Cc1cccnc1CN(C)C(=O)c1ccc2nc(-c3ccccc3)cn2c1,28.2µM*
O=C(N1CCCCC1)C1(c2ccc(Cl)cc2)CCOCC1,i
CC(=O)N1C[C@@H]2CCCN3CCC[C@@H]([C@H]23)[C@H]1CCCC(=O)NCCN1CCCCC1,22.4µM*
O=S(=O)(Cc1noc([C@@H]2C[C@@H](O)CN2Cc2cc3ccccc3o2)n1)c1ccc(F)cc1,i
COc1cc(SC)ccc1C(=O)N[C@H]1CCN2C(=O)N(c3ccc(C)cc3)C(=O)[C@@H]2C1,i
CCNC(=O)N(C)Cc1nc(-c2ccc(Cl)cc2)no1,i
CC(C)CCN1CCOc2cc(C(=O)NCCOc3ccccc3)ccc2C1,i
CNCc1ccc(F)cc1,i
C#CCNC(=O)[C@@H]1Cc2cn(CC#CC)c3cccc(c23)[C@H](CC(C)C)N1,i
SMILES,KDM5B inhibitor
CCc1nc2c(c(-c3ccc(OC)cc3)n1)CN(C(=O)c1ccccc1)CC2,i
Cc1cc2nc(SCC(=O)Nc3ccc(F)c(Cl)c3)[nH]c(=O)c2[nH]1,i
CCOc1ccc(NC(=O)c2cccc(Nc3ccnc(-c4ccc(F)cc4)n3)c2)cc1,i
CN1CCc2[nH]cnc2C12CCN(C(=O)c1cc(=O)[nH]c3ccccc13)CC2,20µM*
CCc1nc(-c2c3n(c(=O)n(CC(=O)Nc4c(C)cccc4CC)c2=O)CCCC3)no1,i
CC(NC(=O)C1CC1C)c1ccc2c(c1)CCCC2 (stereo not drawn),i
CC(=O)NC(C)(C)Cc1ccc(O)c(Br)c1,i
COCCN1C(=O)c2ccccc2C(C(=O)Nc2cc(C)ccn2)C12CCCCC2 (stereo not drawn),i
Cc1ccccc1NS(=O)(=O)c1ccc(C)c(C(=O)N(C)Cc2ccccc2)c1,i
COc1cncc(-c2nc(-c3c(C)noc3C)cc3c2cc(C)n3CCN(C)C)c1,39.8µM*
CC12C3C=CC(C3)C1([Si](C)(C)C)C2C(=O)O (stereo not drawn),i
NC(=O)c1cccc(CN2CCCC3(Cc4ccccc4N(C(=O)C4CCCC4)C3)C2)c1 (stereo not drawn),i
CCOc1ccc(Nc2cc(C(=O)N3CCOCC3)c3ccccc3n2)cc1,i
O=C(c1ccc2c(c1)OCO2)N1CCC(c2n[nH]c(=O)n2Cc2ccc(F)cc2)CC1,i
CCN(CCNc1ncncn1)c1cccc(C)c1,i
N#Cc1cccc(NC(=O)O[C@@H]2CO[C@H]3[C@@H]2OC[C@@H]3Nc2nccc(-c3cccc(C#N)c3)n2)c1,i
CCc1nn2c(=O)cc(COC(=O)c3ccccc3NC(=O)c3ccccc3F)nc2s1,i
S=C(N/N=C1/CC2CC=CC12)NC1CCCCC1 (stereo not drawn),i
CCCCCCNC(=O)C(C#N)c1nc2ccccc2nc1N1CCN(c2ccc(F)cc2)CC1 (stereo not drawn),i
Cc1cccc(-n2c(SCC(=O)N(C)CCC#N)nc3ccccc3c2=O)n1,i
Fc1cccc(NC(=S)NC2CCCC2)c1,i
CCN(C(=O)CSc1ncnc2ccccc12)c1ccccc1,i

# Compound activity: PubChem, National Center for Advancing Translational Sciences (NCATS)
